Screens (PubChem BioAssay)
An excerpt weighted towards active compounds, which were near 7.4% of everything screened.
Luciferase inh: Photinus pyralis luciferase inhibition. Potency, µM (titrated, usually from 115 µM), usual class: inhibitors. 76,000 tested, 2.5% active. AID 1347043. P08659. purified P. pyralis luciferase, luminescence, biochemical; further: nearly all actives have a fitted effect of over 65% in size
Target sequence (P08659 whole entry, looked up): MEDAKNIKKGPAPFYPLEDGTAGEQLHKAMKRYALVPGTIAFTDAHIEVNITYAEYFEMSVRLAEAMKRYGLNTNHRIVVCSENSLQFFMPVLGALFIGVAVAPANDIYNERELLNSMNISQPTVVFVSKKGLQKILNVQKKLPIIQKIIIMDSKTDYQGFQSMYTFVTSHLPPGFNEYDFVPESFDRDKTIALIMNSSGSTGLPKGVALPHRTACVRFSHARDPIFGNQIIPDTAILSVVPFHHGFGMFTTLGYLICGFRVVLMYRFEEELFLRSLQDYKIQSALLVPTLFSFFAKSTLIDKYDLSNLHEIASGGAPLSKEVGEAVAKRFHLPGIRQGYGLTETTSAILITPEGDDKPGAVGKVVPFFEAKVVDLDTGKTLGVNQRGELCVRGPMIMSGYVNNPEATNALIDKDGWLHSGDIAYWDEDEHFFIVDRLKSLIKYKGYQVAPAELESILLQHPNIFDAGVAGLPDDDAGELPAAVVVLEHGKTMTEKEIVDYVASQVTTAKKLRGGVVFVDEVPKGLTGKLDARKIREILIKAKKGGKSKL
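Biochemical qHTS: compound (6-point titration) added to 10uM D-luciferin plus 10uM ATP in Tris acetate pH 7.5 buffer with Mg, Tween-20 and BSA, then purified enzyme at 10nM; light output imaged.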
SNCA expr inhib: reduces expression of the alpha-synuclein gene | HEK-293 SNCA-luciferase knock-in, luminescence, 24 h | Potency, µM (series often up to 57.2 µM), inactives show at the highest dose activity change, negative = inhibition, actives largely listed as inhibitors | 140,000 tested, 0.17% active;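 further: plate controls were DMSO cells for no effect and cell-free wells for full effect; nearly all actives have a fitted effect of over 45% in size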
HEK293 viab: counter-screen for SNCA expression inhibitors: cell viability; HEK-293-SNCA-luc viability, GF-AFC fluorescence, 24 h; Potency, µM (doses to about 57.1 µM), for the others: top-dose activity change, negative = cytotoxicity, usual class: cytotoxic; 150,000 tested, 0.12% active; AID 1671193;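 further: 0% = DMSO-treated cells and -100% = medium-only wells without cells; nearly all actives have a fitted effect of over 30% in size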
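Cytotoxicity counterscreen: after 24 h compound treatment of genome-edited SNCA-luciferase HEK-293 cells, live-cell protease substrate GF-AFC read by fluorescence after 30 min; activity scaled between DMSO (0%) and medium-only (-100%), curves Hill-fitted.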
NPR1 antag: human Npr1 receptor antagonism; P16066; HEK293 hNpr1 GloSensor cGMP, ANP-stimulated luminescence; Potency, µM (top dose mostly 46.3 µM), without a hit: top-dose activity change, negative = inhibition, most hits filed as inhibitors; 76,000 tested, 1.6% active; AID 1347048; calls by dose curve; further: nearly all actives have a fitted effect of over 60% in size
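HEK293 cells stably expressing human Npr1 and cGMP GloSensor pGS-40F, loaded 2 h with 2% GloSensor reagent, given compound 30 min at room temperature. Luminescence read before and 20 min after 0.1 nM hNppA.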
NIH3T3 tox: cytotoxic compounds in NIH 3T3 cells; NIH 3T3 viability, CellTiter-Glo ATP luminescence, 48-72 h; Potency, µM (top dose mostly 96.7 µM), for inactives: top-dose activity change, negative = cytotoxicity, actives largely listed as inhibitors; 94,000 tested, 4.3% active; AID 1345082; further: nearly all actives have a fitted effect of over 55% in size
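Cytotoxicity was measured by CellTiter-Glo ATP luminescence after 48 or 72 h compound exposure at 37 °C. Mouse NIH 3T3 fibroblasts were seeded at 400 cells/well and dosed by 23 nL pin transfer.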
HEK293 tox: cytotoxic compounds in HEK 293 cells. HEK 293 viability, ATP luminescence (CellTiter-Glo), 48-72 h. Potency, µM (series often up to 115 µM), for inactives: at the top dose activity change, negative = cytotoxicity, hits mostly inhibitors. 94,000 tested, 6.6% active; further: nearly all actives have a fitted effect of over 60% in size
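qHTS cytotoxicity; HEK 293, 250 cells/well; compound pinned; 48 or 72 hr, 37 degree Celsius, 5% CO2, 95% humidity; CellTiter-Glo, 10 min RT; luminescence (ATP).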
An asterisk follows results filed as active; i = inactive; u = inconclusive; x = not tested or not shown; ! = repeats disagree; [ ] = dose if it differs, or a comment. Unless noted, the call rests on the fitted dose curve; in most records, active means well fitted curve in the direction sought with a large enough effect; inconclusive means small, poorly fitted or top-dose-only effect, or another doubt; inactive means no such curve, though single readings can be large; an effect the other way counts as inactive or inconclusive. Unless noted, on the % scale 0 is the no-effect control and ±100 the full control effect; potency means the concentration at half of the fitted maximal effect.

SMILES	Luciferase inh	SNCA expr inhib	HEK293 viab	NPR1 antag	NIH3T3 tox	HEK293 tox
O=C(NCc1cccc(Cl)c1)c1noc(-c2ccc3c(c2)OCO3)n1	u	12.8%	0.1%	0.8%	u	39.8µM*
CC(C)(C)C(=O)NCCNC(=O)c1cccc(-c2ccsc2)c1	x	34.7%[87.6 µM]	11.1%[12.5 µM]	x	u	u
O=C(Cc1cccc(C(F)(F)F)c1)N1CCCc2ncc(C(=O)N3CCCC[C@@H]3c3ccccc3)cc21	i	-21.4%	u	u	u	79.4µM*
CN(C)[S+](=O)([O-])c1ccc2c(c1)OCCN(Cc1cc(F)ccc1F)C2	i	-23.4%[87.6 µM]	-1.8%[87.6 µM]	-4.1%[70.6 µM]	u	u
N#Cc1ccc(C(=O)Nc2ccc([C@@H](O)[C@H]3COCC(=O)N3Cc3ccc(F)cc3)cc2)cc1	i	37.7%	-0.4%	0.4%	-28.8%	u
COCCNC(=O)C1CCCN1Cc1cccc(-c2cccc(OC)c2)c1 (stereo unspecified)	x	68.7%	12.7%	x	u	u
CC12C(=O)OC(=O)C1(C)C1CCC2O1 (stereo unspecified)	x	3.55µM*	u	x	x	x
CSc1ccc(-c2ccc3c(c2)C(=O)N2CCN(C(=O)CC(C)(C)C)C[C@@H]2C(=O)N3)cc1	i	-21.3%	-20.3%	-20.4%	u	35.5µM*
CCN1CCN(Cc2cc(C)cc(CN(C)Cc3ncc(C)[nH]3)c2C)CC1	39.8µM*	30.3%	-5.8%	-1.8%	-25.9%	u
CNC(=O)c1cc(C)nc2onc(C3CCCN3C(=O)OC)c12 (stereo unspecified)	x	x	x	x	i	-2.9%[172 µM]
CN1CC(=O)N(C2CCC2)Cc2c(NC3CC3)ncnc21	x	9.5%[87.6 µM]	1.0%[87.6 µM]	x	-15.0%[138 µM]	-3.3%[172 µM]
COC(=O)CNC(=O)c1ccc2nnc(Cc3ccc(OC)cc3)n2c1	x	-6.5%	-0.9%	x	-18.8%	3.7%
COCC1CN(C)CC12CCN(C(=O)Cc1cccc(Cl)c1)CC2 (stereo unspecified)	i	-4.1%	-15.1%	-14.6%	u	35.5µM*
O=C(NCc1cccc(C(F)(F)F)c1)C1CCN(Cc2ccccc2-c2ccccc2F)CC1	x	x	x	x	u	25.1µM*
O=[S+]1([O-])NC2(CCCN(Cc3cccc4ccccc34)C2)CNc2ccccc21 (stereo unspecified)	i	-7.5%	-0.1%	-15.6%	u	u
COc1ccc(-c2noc([C@@H]3C[C@H](NCc4ccc(N(C)C)cc4)CN3C)n2)cc1	63.1µM*	-0.1%[87.6 µM]	-20.2%[87.6 µM]	-15.5%[70.6 µM]	50.1µM*	35.5µM*
CN1C(=O)C2(CCN(Cc3cccc4ccccc34)C2)c2ccccc21 (stereo unspecified)	i	u	-21.9%[87.6 µM]	-6.5%[70.6 µM]	u	28.2µM*
Cc1cc(CNC(=O)Cc2nonc2C)c2[nH]c(-c3ccccc3)c(C)c2c1	10µM*	18.7%	-9.5%	-14.8%	-27.9%	u
O=C(NCC1CNCCOC1)c1ccc2nc(-c3ccc(F)cc3)cn2c1 (stereo unspecified)	u	72.2%	2.0%	-5.8%	u	u
Cc1cc(F)ccc1-c1[nH]nc2ncc(-c3cn[nH]c3)nc12	i	u	-34.7%[87.6 µM]	-15.7%[70.6 µM]	u	u
Cn1cc(C(O)c2nc(Nc3ccc(OC(F)(F)F)cc3)n[nH]2)cn1 (stereo unspecified)	i	-8.8%[87.6 µM]	11.0%[87.6 µM]	0.7%[70.6 µM]	u	112µM*
Cc1ccc(-c2nc(C(=O)N3CCN(c4ccc(C)cc4)CC3)no2)cc1	14.1µM*	9.2%	12.9%	-1.3%	1.4%	1.6%
CCN1CCN(C(=O)c2nc3sccn3c2-c2cccc(C(F)(F)F)c2)CC1	x	2.5%	-1.0%	x	-26.6%	-19.0%
Cc1cccc(CC(=O)N2CCC(Cc3nc(-c4ccccc4)no3)CC2)c1	i	-26.0%	-13.0%	-26.0%	u	u
Cc1ccc(-n2nc(-c3c(C)nc4scc(CC(=O)NCc5ccco5)n4c3=O)cc2C)cc1	i	-9.0%	2.5%	4.4%	-4.3%	u
Cn1ccnc1-c1ccc(N2CCC(CO)(CCOc3ccccc3)CC2)nn1	39.8µM*	4.7%	-21.9%	-18.6%	u	u
